Assay results reported in PubChem BioAssay AID1159580 (chemical genetic matrix, 2015).
“And” between values parts separate entries of the source, which are not always exact repeats. Equal entries are not always repeated. In all, about 5,500 compounds went through this assay and about 2,000 (36%) were called active. Another 18% or so got no clear call; they are omitted. Rule as the data show it: active = normalized growth mostly below about 0.91 (no sharp cut-off); inconclusive = no clear call, values can overlap the other calls; inactive = mostly above about 0.92. The list shows a part of the results. A structure can be active in one record and inactive in another.

Experiment: chemical genetic growth profiling, strain panel (AID 1159580);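 also: tested at 20 µM; growth read once vehicle control cultures reached saturation at 30 °C; 1 = growth at the plate median or of vehicle wells; lower values mean less growth of the strain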
Conditions: growth OD

Measured: normalized growth

Cc1cc2c(C(C)C)c(O)c(O)c(C=O)c2c(O)c1-c1c(C)cc2c(C(C)C)c(O)c(O)c(C=O)c2c1O
active: S. cerevisiae deletion strains, locus YNL067W, strain RPL9B, stronger effect = lower value 0.773 and 0.808 | S. cerevisiae deletion strains, locus YNL071W, strain lat1, stronger effect = lower value 0.86 and 0.835 | S. cerevisiae deletion strains, locus YNL153C, strain GIM3, stronger effect = lower value 0.742 and 0.767 | S. cerevisiae deletion strains, locus YNL209W, strain ssb2, stronger effect = lower value 0.527 and 0.542 | S. cerevisiae deletion strains, locus YNL233W, strain BNI4, stronger effect = lower value 0.796 and 0.835 | S. cerevisiae deletion strains, locus YNL322C, strain KRE1 (second series), stronger effect = lower value 0.875 and 0.9 | S. cerevisiae deletion strains, locus YNL322C, strain KRE1, stronger effect = lower value 0.832 | S. cerevisiae deletion strains, locus YNR049C, strain mso1, stronger effect = lower value 0.854 and 0.889 | S. cerevisiae deletion strains, locus YOL006C, strain TOP1, stronger effect = lower value 0.436 | S. cerevisiae deletion strains, locus YOR001W, strain rrp6, stronger effect = lower value 0.764 and 0.819 | S. cerevisiae deletion strains, locus YOR061W, strain CKA2, stronger effect = lower value 0.653 and 0.79 | S. cerevisiae deletion strains, locus YOR069W, strain VPS5, stronger effect = lower value 0.799 and 0.9 | S. cerevisiae deletion strains, locus YOR070C, strain gyp1, stronger effect = lower value 0.893 and 0.784 | S. cerevisiae deletion strains, locus YOR080W, strain dia2, stronger effect = lower value 0.755 and 0.812 | S. cerevisiae deletion strains, locus YOR083W, strain WHI5, stronger effect = lower value 0.806 and 0.808 | S. cerevisiae deletion strains, locus YOR106W, strain vam3, stronger effect = lower value 0.537 and 0.567 | S. cerevisiae deletion strains, locus YOR265W, strain rbl2, stronger effect = lower value 0.808 and 0.842 | S. cerevisiae deletion strains, locus YOR270C, strain vph1, stronger effect = lower value 0.231 and 0.311 | S. cerevisiae deletion strains, locus YOR290C, strain snf2, stronger effect = lower value 0.525 and 0.627 | S. cerevisiae deletion strains, locus YPL051W, strain arl3, stronger effect = lower value 0.51 and 0.436 | S. cerevisiae deletion strains, locus YPL078C, strain atp4, stronger effect = lower value 0.715 and 0.778 | S. cerevisiae strains, strain wild type, stronger effect = lower value 0.809
inactive: S. cerevisiae deletion strains, locus YNL183C, strain NPR1, stronger effect = lower value 0.984 | S. cerevisiae deletion strains, locus YNL250W, strain rad50, stronger effect = lower value 0.961 and 0.957 | S. cerevisiae deletion strains, locus YNL271C, strain bni1, stronger effect = lower value 0.969 and 0.96 | S. cerevisiae deletion strains, locus YNL298W, strain CLA4, stronger effect = lower value 0.959 and 0.985 | S. cerevisiae deletion strains, locus YOL012C, strain htz1 0.315 and 0.44 | S. cerevisiae deletion strains, locus YOR136W, strain idh2, stronger effect = lower value 0.969 and 0.986 | S. cerevisiae deletion strains, locus YOR231W, strain MKK1, stronger effect = lower value 1.01 | S. cerevisiae deletion strains, locus YOR316C, strain cot1, stronger effect = lower value 0.967 and 1 | S. cerevisiae deletion strains, locus YPL256C, strain CLN2, stronger effect = lower value 0.973 | S. cerevisiae deletion strains, locus YPR119W, strain clb2, stronger effect = lower value 0.983 and 1.02 | S. cerevisiae deletion strains, locus YPR141C, strain kar3, stronger effect = lower value 0.984 and 0.991 | S. cerevisiae deletion strains, locus YPR163C, strain tif3, stronger effect = lower value 0.932 and 1.02
0.859 (active) and 0.978 (inactive): S. cerevisiae deletion strains, locus YOR144C, strain elg1, stronger effect = lower value
0.872 (active) and 0.991 (inactive): S. cerevisiae deletion strains, locus YOL147C, strain pex11, stronger effect = lower value
0.86 (active) and 0.906 (inactive): S. cerevisiae deletion strains, strain wtn01, stronger effect = lower value
0.846 (active) and 0.936 (inactive): S. cerevisiae deletion strains, locus YPL240C, strain hsp82, stronger effect = lower value
0.679 (active) and 0.959 (inactive): S. cerevisiae deletion strains, locus YNR052C, strain pop2, stronger effect = lower value
0.804 (active) and 0.984 (inactive): S. cerevisiae deletion strains, locus YNL307C, strain MCK1, stronger effect = lower value
0.892 (inactive) and 0.886 (active): S. cerevisiae deletion strains, locus YNL248C, strain rpa49, stronger effect = lower value
0.664 (active) and 0.912 (inactive): S. cerevisiae deletion strains, locus YOR184W, strain ser1, stronger effect = lower value
0.798 (active) and 0.905 (inactive): S. cerevisiae deletion strains, locus YPL106C, strain sse1, stronger effect = lower value
0.842 (active) and 0.958 (inactive): S. cerevisiae deletion strains, locus YPR167C, strain met16, stronger effect = lower value
0.56 (active) and 0.883 (inactive): S. cerevisiae deletion strains, locus YNL128W, strain TEP1, stronger effect = lower value
0.912 (active) and 0.957 (inactive): S. cerevisiae deletion strains, locus YPL241C, strain CIN2, stronger effect = lower value
